# Assay results taken from PubChem BioAssay AID488969 (Vanderbilt High Throughput Screening Facility, 2010).
# In all, about 110,000 compounds were measured (“z-score”: median about -0.1, highest 2% from about 2 on). This excerpt belongs to a sample that is enriched for the highest values. Activity calls are given as the source filed them.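 How the source made its calls: active means z-score in the third read window above 3 or below -3; inactive means the rest.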
# Target: Metabotropic glutamate receptor 8 (Rattus norvegicus) (UniProt P70579)
# Sequence (P70579 whole entry, looked up): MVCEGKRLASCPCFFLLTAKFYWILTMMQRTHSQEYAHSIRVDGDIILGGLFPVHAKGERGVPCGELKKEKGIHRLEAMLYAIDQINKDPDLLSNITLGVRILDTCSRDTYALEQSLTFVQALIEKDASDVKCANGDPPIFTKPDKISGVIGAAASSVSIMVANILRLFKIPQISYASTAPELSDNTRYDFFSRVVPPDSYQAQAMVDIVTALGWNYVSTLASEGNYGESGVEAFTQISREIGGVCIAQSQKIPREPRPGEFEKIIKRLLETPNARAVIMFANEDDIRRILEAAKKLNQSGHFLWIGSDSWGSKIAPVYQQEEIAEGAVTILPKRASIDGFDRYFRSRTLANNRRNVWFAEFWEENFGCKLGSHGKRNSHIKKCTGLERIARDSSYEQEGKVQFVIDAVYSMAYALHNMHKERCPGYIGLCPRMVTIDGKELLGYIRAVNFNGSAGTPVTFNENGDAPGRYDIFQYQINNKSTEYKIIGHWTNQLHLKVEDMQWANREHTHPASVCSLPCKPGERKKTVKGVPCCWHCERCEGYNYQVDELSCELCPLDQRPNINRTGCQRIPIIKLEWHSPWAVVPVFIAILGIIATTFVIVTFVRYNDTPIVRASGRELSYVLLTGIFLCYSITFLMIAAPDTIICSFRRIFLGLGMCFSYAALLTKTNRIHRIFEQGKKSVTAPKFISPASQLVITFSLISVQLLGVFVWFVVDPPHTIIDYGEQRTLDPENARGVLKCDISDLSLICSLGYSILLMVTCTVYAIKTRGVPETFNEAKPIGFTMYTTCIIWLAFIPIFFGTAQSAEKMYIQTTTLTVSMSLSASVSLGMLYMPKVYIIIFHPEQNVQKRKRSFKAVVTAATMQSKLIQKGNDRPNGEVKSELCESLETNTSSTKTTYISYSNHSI
# Assay: rat mGluR8 modulators via GIRK flux, primary screen, cell-based, thallium flux, HTS (AID 488969)
# Settings: HEK293 rat mGluR8, GIRK (G protein-gated inwardly rectifying potassium channel) thallium flux, FluoZin2; at 10 µM; stronger effect = higher value; submaximal glutamate (EC20) added with thallium
row,Structure (SMILES),z-score
1,CC(=O)Nc1nc(-c2ccccc2)c(-c2ccccc2)o1,-0.185
2,Cc1ccc2c(c1)c1c(n2CC(O)CNC(C)(C)C)CCCC1 (configuration not stated),2.4
3,CCCNC(=S)N1CCC(c2nc3cc(C)c(C)cc3[nH]2)CC1,-0.228
4,CN(Cc1ccccc1)C(=S)NC(=O)C1CCCCC1,1.47
5,C=C(C)C1CC=C(C)/C(=N/NC(=O)COc2cccc(C)c2)C1 (configuration not stated),8.9 (active)
6,CCOc1cc2[nH]c(=S)n(CCN3CCCCC3C)c(=O)c2cc1OCC (configuration not stated),0.258
7,CCN(CC)CC(=O)Nc1ccc2c(c1)N(C(=O)CN(CC)CC)c1ccccc1CC2,-0.342
8,O=C(O)Cn1c(SCc2cccc3ccccc23)nc2ccccc21,1.11
9,COCCn1c(SCC(=O)Nc2ccc(N3CCOCC3)cc2)nc2ccccc21,-0.228
10,Cc1[nH]c2ccccc2c1C(=O)COC(=O)C1CC(=O)N(Cc2ccccc2)C1 (configuration not stated),-0.363
11,Cc1cc(/C=C(\C#N)C(=O)Nc2ccccc2)c(C)n1-c1ccc2c(c1)OCO2,-0.335
12,CCCC(=O)Nc1ccc(C(=O)N/N=C2\CC(=O)CC(C)(C)C2)cc1,-0.113
13,O=C(c1cccc(C(=O)N2CCN(c3ncccn3)CC2)c1)N1CCN(c2ncccn2)CC1,0.184
14,O=C(NNS(=O)(=O)c1ccccc1)C1CCN(S(=O)(=O)c2ccc(Cl)cc2)CC1,-0.131
15,Fc1ccc(-c2nnc3ccc(N4CCc5ccccc5C4)nn23)cc1,2.89
16,COc1ccccc1N1CCN(CCCC(=O)c2ccc(F)cc2)CC1,-0.123
17,CCOC(=O)c1cnc(-n2nc(C)cc2C)nc1Nc1ccccc1OC,0.0785
18,Fc1cccc(NC(=S)Nc2ccc(Br)cc2)c1,0.843
19,COC(=O)c1ccc(N2C(=O)CC(Sc3n[nH]c(C)n3)C2=O)cc1 (configuration not stated),4.88 (active)
20,CCNC(=S)NNC(=O)c1csc(C(C)C)c1,-0.354
21,Cc1ccc(NCC(=O)Nc2cccc(S(=O)(=O)N(C)C)c2)c(Cl)c1,4.79 (active)
22,COc1ccc(S(=O)(=O)Nc2ccccc2C(=O)NCc2ccco2)cc1,-0.614
23,CC(C)(NC(=O)N1CCOCC1)c1cccc(C(C)(C)NC(=O)N2CCOCC2)c1,-0.126
24,CCc1nc(SCC(=O)Nc2c(C)nn(C)c2C)c2cnn(-c3ccccc3)c2n1,-0.873
25,Fc1ccc(/C=C2\CCCC3=C2NC(=S)NC3c2ccc(F)cc2)cc1 (configuration not stated),-0.0195
26,O=C(NCCc1ccncc1)C12CC3CC(CC(C3)C1)C2,0.467

row,Structure (SMILES),z-score
1,COc1ccc(-c2nnc(SCC(=O)Oc3ccc(C)cc3)o2)cc1,-0.915
2,COCCNC(=O)c1cc2c(=O)n(C)c3ccccc3c2n1C,-0.524
3,C=C(C)C1CC=C(C)/C(=N/NC(=O)CNc2ccc(C)cc2C)C1 (configuration not stated),-0.284
4,CCN(CC)CCCn1c(C)cc2c(c1=O)C(c1cccc(Cl)c1)C(C#N)=C(N)O2 (configuration not stated),2.38
5,O=C(CSc1ncnc2ccccc12)N1CCN(c2ccccc2)CC1,-0.0217
6,CCC1=NN(C(=O)Cc2ccc([N+](=O)[O-])cc2)C(O)(c2ccc(Br)cc2)C1 (configuration not stated),-0.206
7,O=C1CC(SCc2nc3ccccc3[nH]2)C(=O)N1c1ccc(F)cc1 (configuration not stated),0.0187
8,COc1ccc(S(=O)(=O)N2CCCCC2)cc1NC(=O)c1ccc2ccccc2n1,-0.376
9,O=C(Nc1ccc2nc3n(c(=O)c2c1)CCCC3)c1ccccc1[N+](=O)[O-],-0.424
10,CCNc1nc(NCC)nc(C(=O)Nc2ccccc2)n1,-0.0479
11,CNC(=S)N1CCN(c2ccc(OC)cc2)CC1,8.68 (active)
12,Cc1ccc(S(=O)(=O)NCCCNS(C)(=O)=O)cc1,0.0948
13,CCc1cc(-c2n[nH]c(=S)n2CC)cs1,-0.194
14,CCN(CC)CCCn1c(C)cc2c(c1=O)C(c1ccccc1)C(C#N)=C(N)O2 (configuration not stated),0.538
15,O=C(N/N=C/c1c(Cl)cccc1Cl)c1cccc(F)c1,3.05 (active)
16,CC(=O)c1cccc(NC(=O)C2CCCN2S(=O)(=O)c2cccc3cccnc23)c1 (configuration not stated),4.14 (active)
17,Cc1nn2c(CN(C(=O)COc3ccccc3)c3ccccc3)nnc2c2ccccc12,-0.835
18,CCc1nnc(NC(=O)C2CC(=O)N(c3ccc4c(c3)OCCO4)C2)s1 (configuration not stated),-0.124
19,O=C(c1ccco1)N1CCCC(c2ccccc2)C1 (configuration not stated),-0.388
20,CCCCN(CCCNC(=O)C1CCN(S(=O)(=O)N2CCOCC2)CC1)c1ccccc1,-1.17
21,Oc1c(Cl)cc(Cl)c2c1NCCC2,5.54 (active)
22,CC(=O)N1CCN(CC(O)COc2ccc(OCc3ccccc3)cc2)CC1 (configuration not stated),0.0259
23,c1ccc2c(N3CCCCC3)nc(N3CCCC3)nc2c1,0.2
24,COc1ccc(N(CC(=O)N2c3ccccc3CC2C)S(=O)(=O)c2c(C)nn(C)c2C)cc1 (configuration not stated),-0.0129
25,COc1ccc(/C(C)=N/NC(=S)NCc2ccco2)cc1,4.34 (active)
26,COC(=O)c1cc(NC(=O)c2c(Cl)cnn2C)cc(C(=O)OC)c1,-0.191

row,Structure (SMILES),z-score
1,COc1cc(OC)cc(C(=O)NC(=S)NNC(=O)Cc2cccs2)c1,2.21
2,CC(C)NS(=O)(=O)c1ccc(CCC(=O)Nc2ccc3c(c2)OCO3)cc1,-0.224
3,Cc1ccc(C2N(c3ccc(F)cc3)C(=O)C3CCCN32)cc1 (configuration not stated),0.214
4,CCOC(=O)C1=C(C)NC(=O)CC1c1ccccc1 (configuration not stated),0.409
5,Cc1ccc2c(CC(=O)NCc3ccc4c(c3)OCO4)coc2c1,0.281
6,Cc1nn2c3c(cnc2c1-c1ccccc1)C(=O)CCC3,-0.149
7,Cc1ccc(S(=O)(=O)N2CCC(C(=O)N3CCC(C(=O)NCC4CCCO4)CC3)CC2)cc1 (configuration not stated),0.137
8,CCOC(=O)c1c(C)oc2ccc(OCC(=O)C(C)(C)C)cc12,-1.03
9,COCCn1c(CN2CCN(c3ccc(OC)cc3)CC2)nc2c1c(=O)n(C)c(=O)n2C,-0.219
10,Cc1[nH]c2ccccc2c1C(=O)CN1C(=O)NC2(CC(C)CC(C)(C)C2)C1=O (configuration not stated),-0.266
11,OC(CNCc1ccco1)Cn1c2ccc(Br)cc2c2cc(Br)ccc21 (configuration not stated),0.138
12,CCOC(=O)C1=C(c2ccccc2)N=C2SCC(=O)N2C1c1cccc(OC)c1 (configuration not stated),-0.311
13,CC(C)c1ccc2c(c1)C1(NN=C(c3ccccc3)S1)C(=O)N2 (configuration not stated),0.979
14,O=c1[nH]cnc2scc(-c3ccc(F)cc3)c12,-0.0775
15,O=C(Cn1cc(C(F)(F)F)cc(Cl)c1=O)NCCc1ccccc1,-0.155
16,CCc1cc(-c2n[nH]c(=S)n2C(C)c2ccccc2)cs1 (configuration not stated),2.55
17,OCCNCCCOc1ccc(Cl)cc1Br,0.496
18,Cc1ccc2cc(C3CC(c4ccco4)=NN3S(=O)(=O)c3ccccc3)c(Cl)nc2c1 (configuration not stated),0.136
19,Cc1occc1-c1nnc(SCC(=O)NC(C)(C)C)n1C(C)c1ccccc1 (configuration not stated),0.32
20,Oc1ccccc1N1CCN(c2ncccn2)CC1,0.0492
21,O=C(c1ccccc1)N1CCN(Cc2ccccc2)CC1,-0.853
22,Cc1cccc(OCC(=O)Nc2ccc(N3CCN(C(=O)c4ccccc4)CC3)cc2)c1,-0.0735
23,Nc1[nH]n2c(=O)c3c(nc2c1N=Nc1ccc(Cl)cc1)CCCC3,-1.09
24,O=P(CCNCc1ccco1)(c1ccccc1)c1ccccc1,0.267
25,CCOc1ccc(NC(=O)CSc2nccn2C)cc1,-0.0963
26,CC(C)OC(=O)c1cccnc1SCC(=O)N(C)c1ccccc1,-0.698

row,Structure (SMILES),z-score
1,CCn1c(SCc2ccc([N+](=O)[O-])cc2)nnc1C(C)NC(=O)c1ccc(C)cc1 (configuration not stated),-0.256
2,O=C(Nc1nnc(-c2ccc(Cl)cc2)o1)c1cccc(N2C(=O)CCC2=O)c1,3.29 (active)
3,COc1ccc(CN(C)CC(=O)NC(=O)NCc2ccccc2)cc1OC,5.52 (active)
4,Cc1sc2ncnc(SCC(=O)NC(=O)NCc3ccco3)c2c1C,2.66
5,Cc1ccccc1-n1nc(CSc2nc3ccccc3[nH]2)c(-c2ccccc2)c1N,-0.755
6,CCc1ccc2c(c1)C1(NN=C(c3ccc(C)cc3)S1)C(=O)N2 (configuration not stated),3.15 (active)
7,O=C1/C(=C/c2ccccc2)Nc2ccccc21,-0.773
8,COc1ccc(-c2nnc(-c3ccc(OCC(C)C)cc3)o2)cc1,0.807
9,O=C(CC1Nc2ccccc2NC1=O)NCCCN1CCCCCC1 (configuration not stated),2.07
10,CC1(C)C2CC=C(/C=N/NC(=O)c3ccc(Cl)cc3)C1C2 (configuration not stated),0.355
11,CN(C(=O)c1ccccn1)c1nnc(-c2ccncc2)s1,-0.931
12,CC(C)(C)NC(=O)C(c1ccncc1)N(C(=O)c1csnn1)c1ccccc1 (configuration not stated),6.21 (active)
13,Cc1nc(C)c(C(=O)Nc2cccc(Cl)c2)o1,0.108
14,Cc1ccc(OCC(=O)N/N=C\c2ccc(-c3cccc(C(=O)O)c3)o2)c(C)c1,3.24 (active)
15,COc1ccc(-c2nnc(SC(C)C(=O)NNC(=O)c3ccc(C)cc3)o2)cc1 (configuration not stated),2.1
16,O=C(COC(=O)c1cn(-c2ccccc2)nc1-c1ccccc1)c1ccc([N+](=O)[O-])cc1,-0.413
17,CCCCCCCCSc1n[nH]c(N)n1,0.0327
18,CCCn1c(=S)[nH]c2cc(C(=O)N3CCN(c4ccccc4OC)CC3)ccc2c1=O,0.596
19,O=C(CSc1ccc2ccccc2c1Br)Nc1cccc(S(=O)(=O)NC2=NCCCCC2)c1,14.5 (active)
20,COC(=O)c1cc(Cl)c(NC(=O)/C=C/c2ccc(Cl)cc2)cc1OC,-0.0302
21,c1ccc2nc3c(cc2c1)CCCCCC3,-0.0331
22,Cc1ccccc1NC(=O)NCCc1nc2ccccc2[nH]1,-0.0805
23,CCN(CC)CCCn1c(=S)[nH]c2ccccc2c1=O,0.126
24,Cc1ccc(CO/N=C\Cc2snc(Sc3ncc(C(F)(F)F)cc3Cl)c2C#N)cc1,0.0198
25,O=Cc1cccn1Cc1ccc(Cl)cc1Cl,-0.152
26,CC(=O)C1=C(c2ccccc2)NC(=O)NC1c1ccccc1OCC#N (configuration not stated),1.96

row,Structure (SMILES),z-score
1,C/C(=N\NC(=S)Nc1cccc(C)c1)c1cccc(N)c1,3.42 (active)
2,CSc1nc2ccccc2cc1/C=C(\C#N)c1ccccc1,0.0152
3,CCN(CCNC(=O)C1CCN(Cc2nc(-c3ccc(Cl)cc3)oc2C)CC1)c1ccccc1,1.3
4,C/C(=N\NC(=O)COc1ccc(C)cc1C(C)C)c1ccc(-n2ccnc2)cc1,2.53
5,CN(C)CCN1C(=O)c2oc3ccccc3c(=O)c2C1c1cccc(Br)c1 (configuration not stated),0.553
6,CC(C)C(=O)Nc1ccc(C(=O)N2CCCCCC2)cc1,2.15
7,CN1CCN(c2ccccc2NC(=O)COc2ccccc2)CC1,-0.109
8,COc1ccc(C(C(=O)NC2CCCCC2)N(CC2CCCO2)C(=O)C2COc3ccccc3O2)cc1OC (configuration not stated),-0.167
9,Cc1ccc(S(=O)(=O)c2nc(S(C)(=O)=O)sc2N(C)C)cc1,0.113
10,COc1ccc(/C=N/NC(=S)NC2CCS(=O)(=O)C2)cc1 (configuration not stated),-0.113
11,COc1cccc(C(c2nnnn2CCc2ccccc2)N2CCN(c3ccccc3)CC2)c1OC (configuration not stated),-0.689
12,OC(COCc1ccc2c(c1)OCO2)CN1CCN(Cc2ccccc2)CC1 (configuration not stated),-0.00855
13,COc1ccc(C(=O)NC(=O)N2CCCCC2)cc1,0.975
14,NC(=O)C1CCCN(C(=O)Nc2cccc3ccccc23)C1 (configuration not stated),0.107
15,COc1ccc(C)cc1NC(=S)NNC(=O)c1ccccc1Cl,0.678
16,Cc1occc1C(=O)N/N=C/C1=C(N2CCOCC2)C(=C\c2ccc(Cl)cc2Cl)/CC1,0.0547
17,O=C(C[n+]1ccc2ccccc2c1)Nc1cc(C(F)(F)F)ccc1Cl,-0.746
18,Cc1nnc(SCC(=O)Nc2ccccc2N2CCOCC2)s1,-0.0127
19,O=C1NC(=O)C(=C2CCCCCC2)S1,0.367
20,Cc1noc(C)c1S(=O)(=O)N1CCCC(C(=O)N2CCC(C)CC2)C1 (configuration not stated),1.01
21,S=c1[nH]cnc2scc(-c3ccccc3)c12,13.1 (active)
22,CC(=O)Oc1ccc(-c2cccc(C(=O)O)c2)cc1,-0.607
23,Cc1nc(=O)c(-c2ccccc2)c(C)n1-c1ccc(O)cc1,-1.56
